High-throughput results: PubChem, The Scripps Research Institute Molecular Screening Center
CHRM1 PAM: potentiates human M1 receptor response to acetylcholine. CHO-K1 hM1, Fluo-8 calcium fluorescence, ACh EC20; 0% = ACh EC20, 100% = maximal ACh. activation, % at 3 µM. 360,000 compounds, 0.088% hits. AID 588819; in the data active means activation above about 19%, passing the limit was not always enough
Target sequence (P11229 whole entry, looked up): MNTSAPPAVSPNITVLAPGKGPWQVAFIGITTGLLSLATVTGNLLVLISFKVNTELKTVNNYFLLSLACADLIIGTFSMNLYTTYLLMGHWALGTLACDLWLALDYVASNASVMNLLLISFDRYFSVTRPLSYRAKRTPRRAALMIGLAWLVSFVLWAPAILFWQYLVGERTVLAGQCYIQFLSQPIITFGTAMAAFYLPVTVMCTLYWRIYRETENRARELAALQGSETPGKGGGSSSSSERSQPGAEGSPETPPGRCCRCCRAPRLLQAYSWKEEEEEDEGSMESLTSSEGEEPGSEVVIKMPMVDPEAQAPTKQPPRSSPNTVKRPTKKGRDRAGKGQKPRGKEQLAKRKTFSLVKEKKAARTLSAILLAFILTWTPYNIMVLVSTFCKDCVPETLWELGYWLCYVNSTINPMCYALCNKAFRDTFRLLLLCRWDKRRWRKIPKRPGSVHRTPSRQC
M1 antag: blocks human M1 muscarinic receptor; CHO-K1 hM1, Fluo-8 calcium fluorescence, ACh EC80 antagonist; inhibition, % at 3 µM; 360,000 compounds, 1.3% hits; AID 588852;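 active means percent inhibition above its own plate's cutoff, namely the mean of that plate's compound wells plus 3 SD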;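 further: peak over basal fluorescence ratio during 140 s after agonist addition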
M1 ag parental: M1 agonist counterscreen hit in parental CHO-K1 cells. Fluo-8 calcium fluorescence; scaled to maximal ATP response, vehicle zero. activation, % at 3 µM. 360,000 compounds, 0.48% hits. AID 602248; in the data active means activation above about 15%;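 further: untransfected CHO-K1 host cells lacking M1 receptor as counterscreen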
CHO-K1 Ca antag: M1 antagonist counterscreen hit in parental CHO-K1 cells | ATP-induced calcium, Fluo-8 fluorescence | inhibition, % at 3 µM | 360,000 compounds, 0.6% hits | AID 602250;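 active means inhibition above a per-plate cutoff, the plate's mean sample inhibition plus 3 SD, cut at about 24% in these data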
CHRM1 agonist: activates human CHRM1 receptor. AID 588814. activation, % at 3 µM. P11229. CHO-K1 hM1, Fluo-8 calcium fluorescence, agonist mode; 0% DMSO, 100% acetylcholine EC100. 360,000 compounds, 0.33% hits;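 active means activation above the run's mean compound activation plus 3 SD, cut at about 16% in these data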;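 further: peak over basal fluorescence ratio within a 140 s kinetic read after compound addition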
M1 PAM parental: nonselective activator or artifact in parental CHO-K1 calcium assay | ATP EC20, Fluo-8 calcium fluorescence; 0% at ATP EC20, 100% at ATP max | activation, % at 3 µM | 360,000 compounds, 0.02% hits | AID 602247;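 active means activation above the run cutoff, the mean activation of all test compounds plus 3 SD, cut at about 40% in these data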;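 further: peak over basal fluorescence ratio in a 140 s read after ATP addition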
Each line names hits and unclear results; the compound was inactive in the other large screens; ! = repeats disagree. An excerpt weighted towards active compounds, which were near 2.3% of everything screened.

O=C1CN(C(=O)COC(=O)c2ccccc2NCc2ccco2)c2ccccc2N1	none
COc1cccc(N/C(N)=N/c2nc(C(F)(F)F)cc(C(F)(F)F)n2)c1	none
CCOc1cc(N2CCOCC2)c(OCC)cc1NC(=O)CN1CCCC1	none
CC1(C)c2ssc(=S)c2-c2ccccc2N1C(=O)CSC1=NCCS1	none
CC1CCCN(S(=O)(=O)c2cccc(C(=O)OCC(=O)N(C)Cc3c(F)cccc3Cl)c2)C1 (centres undefined)	none
Clc1ccc(SCCOCCN2CCCCC2)cc1	M1 antag 28
CCOc1ccc(NS(=O)(=O)c2ccc(C(=O)N3CCCCCC3)cc2)cc1	M1 ag parental 15, CHRM1 agonist 22
O=C(Nc1ccc(Oc2cccnc2)cc1)C1CCN(Cc2cccc(Cl)c2)CC1	none
CCN=C(NCC)SC1CC(=O)N(c2ccc(OCC)cc2)C1=O (centres undefined)	M1 antag 30
CCCCNC(=O)C1(C)CCC(=O)N1c1cc(C(C)(C)C)nn1C (centres undefined)	CHO-K1 Ca antag 32
Cc1ccccc1C(=O)OC1CCCN(C)C1 (centres undefined)	none
Cn1c(=O)[nH]c(=O)c2c1nc(N1CCCCC1)n2C/C=N/NC(=O)c1cc(Br)ccc1O	M1 ag parental 26
COc1ccc(CNc2ncc(-c3ccc(F)cc3)n2C)c2ccccc12	none
COc1ccccc1NS(=O)(=O)c1cc(NC(=O)c2ccc(Cl)nc2)ccc1Cl	M1 antag 28, M1 ag parental 16
OC1(C#CCCN2CCCCC2)c2ccccc2-c2ccccc21	M1 antag 99
O=C(CNC1CCCCCC1)Nc1ccc(S(=O)(=O)NC2CC2)cc1	M1 antag 32
CCN(CC)c1ccc(/C=N/NC(=O)CNC(=O)c2ccc3c(c2)OCCO3)cc1	CHRM1 PAM 31.2
Cc1ccccc1Oc1ccc2c(c1)[C@@H]1C[C@H](N(C)C(=O)c3cccnc3)[C@H]([C@H](C)O)C(=O)N1CC2	CHO-K1 Ca antag 33
CCOC(=O)C1CCCN(C(=O)c2cccc(Cl)c2)CC1 (centres undefined)	none
CCN1CCCC(Sc2nc3c([nH]2)c(=S)n(C)c(=O)n3C)C1 (centres undefined)	M1 ag parental 16
CC(C)(C)C(=O)NC(=S)NNC(=O)c1ccc(Cl)cc1Cl	M1 antag 87.0, M1 ag parental 119.1, CHO-K1 Ca antag 58.7, CHRM1 agonist 117.1
COc1cc2c(cc1OC)C(C1C(=O)CCCC1=O)N(C(=O)CCl)CC2 (centres undefined)	none
O=C(C(=O)N1CCOCC1)c1cn(CCOc2ccccc2)c2ccccc12	none
CC1(CCc2ccc3c(c2)OCO3)NCCc2c1[nH]c1ccccc21 (centres undefined)	M1 ag parental 21
COc1ccc(CCNC(=O)CNS(=O)(=O)c2ccc(Cl)cc2)cc1	CHO-K1 Ca antag 24
CC(=O)Nc1ccc(NC(=O)CCC(=O)Oc2ccc(C)cc2)cc1	none
CCOCCCN(C)C1CCN(S(=O)(=O)c2csc(C(N)=O)c2)CC1	none
CCC/C(O)=C1\C(=O)CC(C)(C)CC1=Nc1ccccc1O	none
Cc1nc2nc(SCC(=O)NCCCN3CCCCC3)nn2c(C)c1Cc1ccccc1	none
O=C(Nc1nc2c(F)cc(F)cc2s1)C1CC(=O)N(Cc2ccco2)C1 (centres undefined)	none
O=C(CNC1CCN(Cc2ccccc2)CC1)Nc1ccc(S(=O)(=O)N2CCCCC2)cc1	M1 antag 44
COc1ccc(C)cc1NC(=O)COC(=O)Cc1c[nH]c2ccccc12	none
CC(=O)c1ccc(-c2cccc([C@H]3[C@@H]4C=CC[C@@H](C)[C@@H]4C(=O)N3Cc3ccccc3)c2)cc1	none
C[C@H](NC(=O)[C@@H]1CSC2c3ccccc3C(=O)N21)C(=O)NC1CCCC1 (some centres undefined)	M1 antag 27
CCCCCN(C(=O)CCC(=O)OCCOc1cccc(C)c1)c1c(N)n(CCCC)c(=O)[nH]c1=O	none
CCC(=O)N1CCc2cc(S(=O)(=O)CCC(=O)Nc3cccc(F)c3)ccc21	none
COc1ccc(C(=O)O)cc1S(=O)(=O)NCCN(C)C	none
O=C(COC(=O)c1cc(S(=O)(=O)N2CCOCC2)ccc1F)Nc1ccccc1C(F)(F)F	none
O=C(c1ccc(C(F)(F)F)cc1)C1CCCN(C(=O)CCN2CCCO2)C1 (centres undefined)	none
CC(=O)c1ccc(NC(=S)NC(NC(=O)c2ccco2)C(Cl)(Cl)Cl)cc1 (centres undefined)	CHRM1 agonist 16.9
CCOC(=O)C1=CNS(=O)(=O)NC1c1ccc(C(=O)OC)cc1 (centres undefined)	none
C=CC[C@H](CC(=O)N(CCO)Cc1ccccc1)C(=O)NC[C@H](OC(=O)[C@@H](CC=C)Cc1ccc(F)cc1)c1ccccc1	M1 antag 43
O=C(Nc1ccccc1N1CCOCC1)c1ccc(S(=O)(=O)NCc2ccco2)cc1	none
Cc1ccc(C2N(c3ccc(F)cc3)C(=O)C3CCCN32)cc1 (centres undefined)	none
O=C(NC(NC(=S)Nc1ccc(Cl)c(Cl)c1)C(Cl)(Cl)Cl)c1ccco1 (centres undefined)	CHO-K1 Ca antag 29.0
COc1ccc(/C=C/C(=O)NC(=S)NNC(=O)c2cccs2)cc1	CHRM1 agonist 21
COc1ccc(S(=O)(=O)N2CCOCC2)cc1NC(=O)c1ccc(S(=O)(=O)N(C)c2ccccc2OC)cc1	none
CCOC(=O)c1c(C)[nH]c(C(=O)COC(=O)C2CC2)c1C	M1 antag 31
Cc1nnc2n(c1=O)C(CS(=O)(=O)c1ccc3ccccc3c1)CS2 (centres undefined)	M1 ag parental 15
COc1cc(C2C(C#N)=C(N)N(Nc3ccccc3)C3=C2C(=O)CC(C)(C)C3)ccc1OCc1ccccc1 (centres undefined)	none
OCC1(Cc2cccc(C(F)(F)F)c2)CCN(Cc2cc3ccccc3o2)CC1	none
O=Nc1c(O)n(Cc2ccc(Cl)cc2)c2ccccc12	CHRM1 PAM 21.8, CHRM1 agonist 18.4
CCc1nn2cc(C(=O)c3cc(Cl)ccc3O)cnc2c1-c1ccc(F)cc1	M1 antag 43
CCCCN(CC)CCCNC(=O)C1CCN(c2ncnc3c2sc2cccc(F)c23)CC1	M1 antag 42
CCOc1ccc(CCNC(=O)CCS(=O)(=O)c2ccc(OC)cc2)cc1OCC	none
COC(=O)c1ccc(/C=N/OCC(=O)NC2CCCCCCC2)cc1	none
COc1ccc(CCNC(=O)c2cc(=O)c3cc(C)ccc3o2)cc1OC	M1 ag parental 17
CCOC(=O)N1CCN(C(=O)c2ccc(S(=O)(=O)Nc3ccc(C)cc3)cc2)CC1	M1 antag 32
CCCC(=O)NC(=S)Nc1ccc(NC(=O)c2cccs2)cc1	none
Cc1cccc(NC(=O)CCc2nnc3ccc(N4CCC(C)CC4)nn23)n1	none
COc1ccc(C(=O)N2CCN=C2c2ccccc2)cc1OC	CHO-K1 Ca antag 26.2
CN1CCN(c2ccc(CNC(=O)c3ccc(-c4ccc(F)c(F)c4)c4ccoc34)cc2)CC1	none
